Data on 40 compounds can be found in PubChem BioAssay (Tox21).

Results filed as inconclusive are left out. Active and inactive are the calls of the source. Calls come from the whole dose curve; as a rule, active = well fitted activation curve with a large enough effect in the signal ratio in the repeat runs (not every such curve was filed as active); inconclusive = weak or mixed curves; inactive = flat fitted curve, though single readings scatter; the % refers to the signal ratio.

The assay can be described thus: qHTS assay to identify small molecule agonists of the TGF-beta/Smad signaling pathway (AID 1346859). Particulars: SBE-bla HEK293T, TGF-beta/Smad beta-lactamase reporter, 5 h; series mostly up to 76.8 µM. An excerpt: U.S. Tox21 Program National Center for Advancing Translational Sciences [NCATS] NIH Chemical Genomics Center [NCGC] U.S. Environmental Protection Agency [EPA] National Institutes of Environmental Health Sciences [NIEHS] National Toxicology Program [NTP] U.S. Food and Drug Administration [FDA] Tox21 Assay Overview: Transforming growth factor beta (TGF-beta) superfamily consists of a large number of structurally related dimeric proteins that act as hormones or local mediators in regulating a wide range of biological functions. This superfamily includes TGF-betas themselves, the bone morphogenetic proteins (BMPs) and the activins. These ligands induce oligomerization of serine/threonine receptor kinases and phosphorylate the cytoplasmic signaling molecules of Smad protein family. CellSensor SBE-bla HEK 293T cell line (Life Technologies, Carlsbad, CA), responsive to TGF-beta was used to screen Tox21 10K compound library for identification of agonists/antagonists of the Smad signaling pathway. This cell line contains a beta-lactamase reporter gene under control of the Smad binding element (SBE) stably integrated into HEK 293T cells.
Tox21 Assay Protocol Summary: SBE-bla HEK 293T cells were dispensed at 4,000/well in 6 uL of assay medium into black wall/clear-bottom 1536-well plates using a Multidrop Combi (ThermoFisher Scientific, Waltham, MA) dispenser. After the assay plates were incubated at 37 C and 5% CO2 for an overnight, 23 nL of compounds dissolved in DMSO, positive controls or DMSO only was transferred to the assay plate by a Pintool station (Kalypsys, San Diego, CA). The assay plates were incubated at 37 C and 5% CO2 for 5 hr. One uL of LiveBLAzer B/G FRET substrate (Life Technologies) was added using a Flying Reagent Dispenser (Aurora Discovery, San Diego, CA) and the plates were incubated at room temperature for 2 hr. Fluorescence intensity (405 nm excitation, 460 nm and 530 nm emissions) was measured using an Envision plate reader (PerkinElmer, Shelton, CT).
Consider `CN1C(=O)CCS(=O)(=O)C1c1ccc(Cl)cc1` (stereo not given), for which the call was inactive.

For `C[C@H]1C(=O)O[C@@H]2CCN3CC=C(COC(=O)[C@](C)(O)[C@]1(C)O)[C@H]23`, the compound was classed as inactive.

Turning to `CCOP(=S)(OCC)Oc1ccc([N+](=O)[O-])cc1`, the outcome was inactive.

`Cc1cccc(N)c1C`: the compound was called inactive.

As for `Nc1ccc(N)cc1`, the compound was classed as inactive.

Consider `ClC(Cl)c1ccccc1`, for which the compound was called inactive.

Regarding `Cl[C@H]1OCCO[C@@H]1Cl`, the compound was called inactive.

On to `Cc1cc(Cl)ccc1OC(C)C(=O)O` (stereo not given), for which the compound was called inactive.

As for `CCCCC(CC)C(=O)Cl` (stereo not given), the result was inactive.

For `Cc1ccccc1N`, the compound was classed as inactive.

`Oc1ccc(Cl)cc1`: the outcome was inactive.

As for `O=[N+]([O-])c1ccc(Cl)c(Cl)c1`, the compound was called inactive.

With `[N-]=[N+]=CC(=O)OC[C@H](N)C(=O)O`, the compound was classed as inactive.

For the compound `Nc1ccc([As](=O)(O)O)cc1`, the call was inactive.

`ClCCOCCCl`: the call was inactive.

Turning to `Nc1ncc([N+](=O)[O-])s1`, the outcome was inactive.

For `O=C(O)C(Br)Br`, the compound was called inactive.

For the compound `Clc1cnc(Oc2ccc(Oc3ncc(Cl)cc3Cl)cc2)c(Cl)c1`, the result was inactive.

Take `COC(=O)Nc1cccc(OC(=O)Nc2cccc(C)c2)c1`: the result was inactive.

On to `O=S(=O)(O)OOS(=O)(=O)O`, for which the call was inactive.

For `Cc1ccc(N=C=O)cc1N=C=O`, the call was inactive.

Take `C=CCN=C=S`: the result was inactive.

For `CCOC(=O)CC(SP(=O)(OC)OC)C(=O)OCC` (stereo not given), the outcome was inactive.

As for `COc1cc(-c2ccc(N)c(OC)c2)ccc1N`, the call was inactive.

In the case of `OC[C@@H](O)[C@H]1O[C@@H]2O[C@H](C(Cl)(Cl)Cl)O[C@@H]2[C@H]1O`, the compound was called inactive.

On to `O=C(O)CCCc1ccc(N(CCCl)CCCl)cc1`, for which the compound was called inactive.

For the compound `CN(C)C(=O)C(c1ccccc1)c1ccccc1`, the result was inactive.

As for `CCOc1ccc(N)cc1`, the result was inactive.

Turning to `O=C(O)COc1ccccc1`, the call was inactive.

As for `Sc1ccccc1`, the outcome was inactive.

For the compound `O=C(O)c1cc(Oc2ccc(C(F)(F)F)cc2Cl)ccc1[N+](=O)[O-]`, the result was inactive.

For the compound `C=C(C)C(=O)OCC(CC)CCCC` (stereo not given), the call was inactive.

On to `N#CN=C(N)N`, for which the call was inactive.

Turning to `FC(F)(F)c1ccc(Cl)cc1`, the compound was called inactive.

`CN(C)CCC#N`: the compound was called inactive.

Regarding `CC[N+](=O)[O-]`, the compound was called inactive.

On to `Nc1nc(N)nc(NC2CC2)n1`, for which the compound was called inactive.

Turning to `Nc1cccc(Cl)c1`, the outcome was inactive.

With `Cc1cccc(C)c1NC(=O)CN1CCCC1=O`, the call was inactive.

Consider `CCCOC(=O)c1ccccc1C(=O)OCCC`, for which the result was inactive.
